Compound activity from PubChem.
This is a sample that favours compounds with a hit; in the whole collection about 12% have one here.
PLK1 PBD block = PLK1 (human) polo-box domain binding inhibition; P53350; Plk1 PBD binding of FITC phosphopeptide, fluorescence polarization; Potency, µM, without a hit: max response, negative = inhibition, usual class: inhibitors; actives 2.8% (n = 360,000); AID 720504; note: potency is the fitted concentration of half-maximal effect; series mostly up to about 57 µM; % is set by controls: 0 for no effect and ±100 for the full control effect; nearly all actives have a fitted effect of over 65% in size
JMJD2A Tudor inh = JMJD2A Tudor domain (human) inhibition; O75164; AlphaScreen JMJD2A-Tudor / H3K4me3 peptide binding; Potency, µM (doses to about 114 µM), without a hit: top-dose activity change, negative = inhibition, most hits filed as inhibitors; actives 4.4% (n = 390,000); AID 504339; note: potency is the fitted concentration of half-maximal effect; % is set by controls: 0 for no effect and ±100 for the full control effect; nearly all actives have a fitted effect of over 50% in size
PI5P4Ka inh = inhibitors of human PI5P4K alpha; P48426; PI5P4Kalpha enzyme, ADP-Glo luminescence, 60 min; active compounds read low; max response, %; actives 1.2% (n = 330,000); AID 652105; active = max response of -50% or lower; inconclusive = between -30% and -50%; inactive = -30% or higher; note: value at the top dose of about 77 µM; % is set by controls: 0 for no effect and ±100 for the full control effect
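Quantitative HTS of the MLSMR library against PI5P4Kalpha with substrate. ATP added last at 5 microM final; room temperature, 60 minutes. Remaining ATP depleted, ADP converted and read as luminescence.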
BAZ2B inh = inhibitors of human BAZ2B bromodomain; Q9UIF8; AlphaScreen BAZ2B-H3K14Ac peptide displacement; Potency, µM (highest dose often 114 µM), without a hit: at the highest dose activity change, negative = inhibition, most hits filed as inhibitors; actives 4.4% (n = 360,000); AID 504333; note: potency is the fitted concentration of half-maximal effect; % is set by controls: 0 for no effect and ±100 for the full control effect; nearly all actives have a fitted effect of over 60% in size
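AlphaScreen displacement of biotin-H3(5-23)K14Ac peptide (50 nM final) from BAZ2B (50 nM final) in PBS pH 7.4, 0.01% Tween-20; complex preformed 30 min RT, then compounds (top 110 uM) 30 min RT, beads 20 min dark.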
G9a block = G9a (human) methyltransferase inhibition; actives 8.8% (n = 350,000); G9a H3K9 monomethylation, AlphaScreen, 2 h; Potency, µM (top dose mostly 102 µM), without a hit: at the highest dose activity, negative = inhibition, hits mostly inhibitors; Q96KQ7; note: potency is the fitted concentration of half-maximal effect; % is set by controls: 0 for no effect and ±100 for the full control effect; nearly all actives have a fitted effect of over 75% in size
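G9a (20 nM) was preincubated 15 min with compound, then reacted 2 h at room temperature with 500 nM biotin-H3K9 peptide and 20 µM SAM. Monomethyl-H3K9 detected by AlphaScreen using anti-H3K9me1 antibody.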
HP1b binding inh = inhibitors of HP1-beta chromodomain binding to methylated histone tails | AlphaScreen HP1-beta / biotin-H3K9me3 peptide binding | Potency, µM (doses to about 114 µM), without a hit: top-dose activity change, negative = inhibition, most hits filed as inhibitors | P83916 | actives 0.56% (n = 390,000); note: potency is the fitted concentration of half-maximal effect; nearly all actives have a fitted effect of over 70% in size
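HP1-beta protein (50 nM final) preincubated 30 min at room temperature with biotinylated H3(1-18)K9me3 peptide (50 nM) in PBS pH 7.4, 0.01% Tween-20, then compound added for 30 min. AlphaScreen streptavidin donor/nickel chelate acceptor beads (10 ug/mL final), 30 min dark, luminescence read.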
The depositor's hits bear a star; ? = inconclusive; . = no result shown; [ ] = dose if it differs, or a comment. Unless noted, calls come from the whole dose curve; as a rule, active = well fitted curve in the direction sought with a large enough effect; inconclusive = small, poorly fitted or top-dose-only effect, or another doubt; inactive = no such curve, though single readings can be large; an effect the other way counts as inactive or inconclusive.

SMILES | PLK1 PBD block | JMJD2A Tudor inh | PI5P4Ka inh | BAZ2B inh | G9a block | HP1b binding inh
CN(C)c1ccc(C=Nc2ccc(N(C)C)cc2)cc1 | -8.8% | 56.2µM* | -6.9 | 20µM* | ? | 50.1µM*
COc1ccc(C)cc1NC(=O)C(Sc1nnc(Nc2cc(C)ccc2OC)s1)c1ccccc1 (stereo not drawn) | -18.8% | ? | 0.8 | -33.6% | 3.55µM* | 5.6%
CC(C)[C@H](NC(=O)c1ccccc1Cl)C(=O)Nc1nc(-c2ccccn2)cs1 | -3.6% | 44.7µM* | -11.6 | 31.6µM* | -4.4% | 18.4%
C=CCSc1nccc(=O)[nH]1 | 13.4µM* | 50.1µM* | -18.3 | 6.5% | 17.6%[59 µM] | 22.0%
O=C(O)c1ccc(COc2ccc3c4c(c(=O)oc3c2)CCC4)o1 | -26.7% | ? | -23.3 | ? | 39.8µM* | -22.0%
COC(=O)c1ccc(CN(c2ccc(C)cc2)S(=O)(=O)c2ccc3c(c2)OCCO3)o1 | 2.99µM* | -30.8%[11.4 µM] | ? | 6.0% | 8.6%[59 µM] | -9.5%
C=CCOc1ccc(/C=C2\C(=N)N3N=C(S(=O)(=O)CC)SC3=NC2=O)cc1OC | -22.9% | -12.1% | ? | ? | 2.4%[59 µM] | 10.6%
CCCCCCNC(=O)N[C@H](C(=O)NCCC[C@H]1CN2C(=NC[C@H]2C)N1CCC(c1ccccc1)c1ccccc1)C(C)O (stereo partly drawn) | . | . | . | 20µM* | ? | .
CCOC(=O)c1cc(-c2nnc(SCC(=O)Nc3ccc(F)cc3)o2)c(C)nc1C | 21.2µM* | -21.4% | 2.0 | 1.2% | ? | ?
COC(=O)c1cc2ccc(OC)cc2c2cc(OC)c(OC)cc12 | -12.0% | 30.8% | 17.6 | . | . | 127.9%
O=C(Cn1cc(F)c(=O)[nH]c1=O)c1ccco1 | -6.0% | . | -12.3 | . | . | .
CCOC(=O)Cc1[nH]nc2c1C(c1ccsc1)C(C#N)=C(N)O2 (stereo not drawn) | -29.3% | -9.9% | -21.6 | -4.1% | 5.1% | 43.9%
CCN(CC)c1ccc(/C=N/N2CCOCC2)cc1 | -7.6% | ? | -2.4 | ? | 11.2µM* | ?
O=c1cnnc(N/N=C/c2ccccn2)[nH]1 | 21.2µM* | 3.16µM* | -28.6 | 8.91µM* | 32.2% | 20.5%
Cc1noc(C)c1COc1ccccc1C(=O)NCCc1ccc(F)cc1 | -5.4% | -13.1% | 4.0 | . | . | 13.7%
CCOC(=O)CN1CC23C=CC(O2)C(C(=O)Nc2cc(OC)ccc2OC)C3C1=O (stereo not drawn) | 1.0% | -4.3% | 2.9 | 21.7% | 0.6%[59 µM] | 49.9%
COC(=O)c1ccc(C2Nc3c(C)cc(C)cc3C3C=CCC32)cc1 (stereo not drawn) | . | ? | . | 79.4µM* | 4.47µM* | 1.6%
COc1ccc(-n2c(SCC(=O)Nc3cc(C)on3)nc3ccccc3c2=O)cc1Cl | -3.4% | -20.7% | -6.4 | -2.4% | 26.5% | 23.1%
Cc1ccc2c(c1)C(=O)c1c(C(=O)O)cccc1-2 | -27.3% | -18.0%[11.4 µM] | -7.4 | -13.2% | -31.7% | -14.1%
COc1cc(/C=C2\NC(=S)N(C)C2=O)ccc1OCc1ccccc1F | -10.5% | -11.7% | -12.0 | 3.4% | -3.1% | 52.6%
COC(=O)c1cc2oc(C)cc2n1Cc1ccc(C)cc1 | . | -22.9% | . | -36.7% | 14.1µM* | 22.0%
O=C(CSc1nc(-c2ccccc2)no1)N1CCN(c2ccccc2F)CC1 | . | 20µM* | . | 8.5% | 5.0%[59 µM] | 34.8%
CCOc1ccccc1N1CCN(CC(=O)NC(=O)NCc2ccco2)CC1 | -5.8% | -15.5% | -11.7 | -28.5% | -7.4% | 16.3%
CCc1ccc(S(=O)(=O)Nc2cc3c(cc2C)n(C)c(=O)c(=O)n3C)cc1 | . | -19.0% | . | -9.7% | 1.5%[59 µM] | -24.8%
Cc1cc(C(F)(F)F)n(-c2nc(C(=O)NN)cs2)n1 | -6.7% | -4.2% | -6.4 | -12.2% | -7.6% | 22.5%
SMILES | PLK1 PBD block | JMJD2A Tudor inh | PI5P4Ka inh | BAZ2B inh | G9a block | HP1b binding inh
O=C(O)CSc1ccc(Oc2ccc(SCC(=O)O)cc2)cc1 | -10.7% | -9.6% | -8.2 | -9.3% | . | 26.3%
O=C(CCNC(=O)c1ccc(Cl)cc1)Nc1ncccc1O | -16.7% | -24.0% | -0.6 | 79.4µM* | 13.1% | 25.7%
COc1cc([N+](=O)[O-])cc(/C=C2/SC(=S)N(Cc3ccccc3)C2=O)c1O | 29.9µM* | 17.8µM* | -70.6* | 14.1µM* | 10µM* | ?
CCOC(=O)c1c(NC(=O)/C=C/c2ccc(C(C)C)cc2)sc2c1CCC2 | . | -7.8% | . | 1.2% | 0.9%[59 µM] | 27.6%
CCC1C(C#N)=C(SCC(N)=O)NC2=C1C(=O)CC(C)(C)C2 (stereo not drawn) | 26.7µM* | 70.8µM* | -9.5 | 0.8% | 39.8µM* | -6.0%
COc1ccc(S(=O)(=O)Nc2cc(OC)cc3cccnc23)cc1 | . | -19.3% | . | . | . | .
CCCn1cc(SCC(=O)Nc2nnc(C)s2)c2ccccc21 | -4.2% | 0.7% | 3.1 | -0.3% | ? | 38.6%
O=C(O)C(Sc1ccncn1)c1ccccc1 (stereo not drawn) | -0.7% | -8.6% | 4.5 | -13.1% | -6.8% | 45.1%
O=C(O)CCc1nn2c3ccccc3n(CCO)c2nc1=O | -5.3% | -14.5% | -7.2 | -8.2% | ? | 21.7%
COc1ccc(Oc2nc3c(C)cccn3c(=O)c2/C=C(\C#N)c2nc3ccccc3[nH]2)cc1 | . | -17.5% | . | -15.5% | 6.3%[59 µM] | 11.4%
C=CCCn1c(Cl)c(C#N)sc1=O | . | -18.6% | . | . | . | 31.2%
O=C1NN(c2cccc(Br)c2)C(=O)/C1=C/c1cccs1 | 18.9µM* | ? | -4.1 | ? | ? | 6.8%
Cc1cccc(NC(=O)CSc2nc(=O)n(CCN3CCOCC3)c3c2CCC3)c1 | . | 1.3% | . | -1.7% | -1.6%[59 µM] | 32.8%
CCCN1C(=O)c2ccccc2NC1c1ccc(OC)c(COc2cccc(C)c2C)c1 (stereo not drawn) | . | -6.2%[57.1 µM] | . | . | . | 11.3%[57 µM]
O=C(CCCCl)NC1=NN(c2ccccc2)C(=O)C1 | -8.4% | -18.1% | -1.4 | ? | 4.5%[59 µM] | 18.6%
O=C(CN1C(=O)C2CC=C(Cl)CC2C1=O)Nc1ccc(C(=O)O)cc1 (stereo not drawn) | -7.7% | -25.4% | . | -11.8% | 12.6µM* | 11.5%
Cc1cccc2cc(C3CC(c4cccs4)=NN3C(=O)CCC(=O)O)c(Cl)nc12 (stereo not drawn) | 26.7µM* | 31.6µM* | -11.4 | ? | 5.9%[59 µM] | 0.2%
